Experimental data taken from PubChem BioAssay (Tox21).
“And” between values parts separate entries of the source, which are not always exact repeats. Equal values may be shown once. Results filed as inconclusive are left out. A call without a number means that no potency is given here. More than one record can exist for a structure, and the calls need not agree. The source made the active and inactive calls. Unless noted, calls follow the shape of the full dose curve.

System: not listed separately
Experiment: Nuclear factor erythroid 2-related factor 2/antioxidant responsive element (Nrf2/ARE) small molecule agonists: qHTS cell viability counter screen in human keratinocytes (AID 1919968; active = well fitted cell-killing curve with a large enough effect in the repeat runs; also: nearly all actives have a fitted effect of over 55% in size; also: potency is read from the fitted curve at half-maximal effect)
Details: KeratinoSens HaCaT ARE cells viability, CellTiter-Fluor, 24 h; series mostly up to 92.4 µM
Outline: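 Parallel cytotoxicity read: KeratinoSens HaCaT cells, compound treatment 23 h, viability by CellTiter-Fluor fluorescence 1 h post-reagent.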

Structure (SMILES) | Potency
CCCCCCCC(=O)OC | inactive
O=C(Cl)c1c(Cl)c(Cl)c(C(=O)Cl)c(Cl)c1Cl | inactive
OC(Cn1cncn1)(Cn1cncn1)c1ccc(F)cc1F | inactive
COC(=O)CCCCC(=O)OC | inactive
C[C@]12CC[C@@H]3c4ccc(O)cc4CC[C@H]3[C@@H]1CC[C@H]2O | inactive
CCCN(CCC)C(=O)SCC | inactive
C=C(C#N)C(=O)OCC | inactive
C[Si]1(C)O[Si](C)(C)O[Si](C)(C)O[Si](C)(C)O1 | inactive
CC(=O)Nc1nnc(S(N)(=O)=O)s1 | inactive
O=[Se](O)O | inactive
CCCCCCCCCCC(CO)CCCCCCCC (stereo unspecified) | inactive
C#C[C@]1(O)CC[C@H]2[C@@H]3CCC4=Cc5oncc5C[C@]4(C)[C@H]3CC[C@@]21C | 61.1 µM (active) and 23.7 µM (active)
COC(C)COC(C)COC(C)CO (stereo unspecified) | inactive
Brc1ccc(Oc2ccc(Br)cc2)cc1 | inactive
O=C1CCCCCCCCCCCN1 | inactive
O=C(c1ccc(O)cc1)c1ccc(O)cc1O | inactive
CCCC(O)C(CC)CO (stereo unspecified) | inactive
CC(=O)Oc1ccc(C(c2ccc(OC(C)=O)cc2)c2ccccn2)cc1 | inactive
CC1COC(=O)O1 (stereo unspecified) | inactive
CC(=O)O[C@]1(C(C)=O)CC[C@H]2[C@@H]3C=C(Cl)C4=CC(=O)CC[C@]4(C)[C@H]3CC[C@@]21C | inactive
O=C(CC(C(=O)OC1CCCCC1)S(=O)(=O)O)OC1CCCCC1 (stereo unspecified) | inactive

System: not listed separately
Experiment: Nuclear factor erythroid 2-related factor 2/antioxidant responsive element (Nrf2/ARE) small molecule agonists: luciferase reporter gene qHTS assay in human keratinocytes (AID 1919969); also: nearly all actives have a fitted effect of over 35% in size; also: potency is read from the fitted curve at half-maximal effect
Details: KeratinoSens HaCaT ARE-luciferase, luminescence, 24 h; series mostly up to 92.4 µM

Structure (SMILES) | Potency
CCC(C)OC(=O)c1ccc(O)cc1 (stereo unspecified) | inactive
O=c1n(CC2CO2)c(=O)n(CC2CO2)c(=O)n1CC1CO1 (stereo unspecified) | 60.8 µM (active) and 68.6 µM (active)
COc1ccc2c(c1)c(CC(=O)O)c(C)n2C(=O)c1ccc(Cl)cc1 | inactive
Oc1c(Cl)cc(Cl)c(Cl)c1Cc1c(O)c(Cl)cc(Cl)c1Cl | 24.3 µM (active)
NC(=O)c1ncn([C@@H]2O[C@H](CO)[C@@H](O)[C@H]2O)n1 | inactive
CC(=O)OCC(=O)[C@@]12N=C(C)O[C@@H]1C[C@H]1[C@@H]3CCC4=CC(=O)C=C[C@]4(C)[C@H]3[C@@H](O)C[C@@]12C | inactive
CCCCC(CC)COC(=O)C(C#N)=C(c1ccccc1)c1ccccc1 (stereo unspecified) | inactive
OC1CCCCC1 | inactive
Cc1cc(=O)[nH]c(=S)[nH]1 | inactive
O=c1c(O)c(-c2ccc(O)cc2)oc2cc(O)cc(O)c12 | 17.2 µM (active) and inactive
COCCOCCOC | inactive
C=C(C)C(=O)OCCCCCC | inactive
C=C(C)C1CC=C(C)C(OC(C)=O)C1 (stereo unspecified) | inactive
Nc1ncn([C@@H]2O[C@H](CO)[C@@H](O)[C@H]2O)c(=O)n1 | 30.6 µM (active) and 7.5 µM (active)
C=C1C2CCC(C2)C1(C)C (stereo unspecified) | inactive
COCc1c(C(C)C)nc(C(C)C)c(/C=C/[C@@H](O)C[C@@H](O)CC(=O)O)c1-c1ccc(F)cc1 | inactive
CC(=O)Nc1ccc(C(=O)CCl)cc1 | 54.8 µM (active) and 9.69 µM (active)
C=CC(C)(CCC=C(C)C)OC(C)=O (stereo unspecified) | inactive
C[C@]12C[C@H](O)[C@H]3[C@@H](CCC4=CC(=O)CC[C@@]43C)[C@@H]1CC[C@@H]2C(=O)CO | inactive
CCCCCCCC(=O)OC | inactive

Structure (SMILES) | Potency
O=C(Cl)c1c(Cl)c(Cl)c(C(=O)Cl)c(Cl)c1Cl | inactive
OC(Cn1cncn1)(Cn1cncn1)c1ccc(F)cc1F | inactive
COC(=O)CCCCC(=O)OC | inactive
C[C@]12CC[C@@H]3c4ccc(O)cc4CC[C@H]3[C@@H]1CC[C@H]2O | inactive
CCCN(CCC)C(=O)SCC | inactive
C=C(C#N)C(=O)OCC | inactive and 68.6 µM (active)
C[Si]1(C)O[Si](C)(C)O[Si](C)(C)O[Si](C)(C)O1 | inactive
CC(=O)Nc1nnc(S(N)(=O)=O)s1 | inactive
O=[Se](O)O | inactive and 5.23 µM (active)
CCCCCCCCCCC(CO)CCCCCCCC (stereo unspecified) | inactive
C#C[C@]1(O)CC[C@H]2[C@@H]3CCC4=Cc5oncc5C[C@]4(C)[C@H]3CC[C@@]21C | inactive
COC(C)COC(C)COC(C)CO (stereo unspecified) | inactive
Brc1ccc(Oc2ccc(Br)cc2)cc1 | inactive
O=C1CCCCCCCCCCCN1 | inactive
O=C(c1ccc(O)cc1)c1ccc(O)cc1O | inactive
CCCC(O)C(CC)CO (stereo unspecified) | inactive
CC(=O)Oc1ccc(C(c2ccc(OC(C)=O)cc2)c2ccccn2)cc1 | 121 nM (active) and 841 nM (active)
CC1COC(=O)O1 (stereo unspecified) | inactive
CC(=O)O[C@]1(C(C)=O)CC[C@H]2[C@@H]3C=C(Cl)C4=CC(=O)CC[C@]4(C)[C@H]3CC[C@@]21C | 68.5 µM (active) and inactive
O=C(CC(C(=O)OC1CCCCC1)S(=O)(=O)O)OC1CCCCC1 (stereo unspecified) | inactive

Biological target: Gonadotropin-releasing hormone receptor (Homo sapiens) (UniProt P30968)
Experiment: Human gonadotropin-releasing hormone receptor (GnRHR) small molecule agonists, calcium flux assay in GnRHR-HEK293 cells (AID 1920063); also: nearly all actives have a fitted effect of over 35% in size
Details: calcium flux fluorescence, agonist mode; series mostly up to 57.6 µM
Outline: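 Calcium flux, agonist mode, human GnRHR stably integrated in HEK293; dye 1 h at 37 C before compound; Ex/Em=480/540 kinetic read, 3 min; 15 concentrations, triplicate.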

Sequence of Gonadotropin-releasing hormone receptor (Homo sapiens) (P30968 whole entry, looked up): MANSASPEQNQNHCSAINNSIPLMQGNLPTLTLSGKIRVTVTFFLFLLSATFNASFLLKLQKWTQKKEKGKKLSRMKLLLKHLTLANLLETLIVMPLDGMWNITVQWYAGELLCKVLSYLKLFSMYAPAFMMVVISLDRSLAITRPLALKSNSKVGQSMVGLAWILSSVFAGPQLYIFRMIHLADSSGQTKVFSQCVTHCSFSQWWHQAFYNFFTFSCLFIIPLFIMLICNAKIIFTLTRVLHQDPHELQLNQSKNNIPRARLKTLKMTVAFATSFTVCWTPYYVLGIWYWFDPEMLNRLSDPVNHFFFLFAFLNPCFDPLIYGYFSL

Structure (SMILES) | Potency
CCC(C)OC(=O)c1ccc(O)cc1 (stereo unspecified) | inactive
O=c1n(CC2CO2)c(=O)n(CC2CO2)c(=O)n1CC1CO1 (stereo unspecified) | inactive
COc1ccc2c(c1)c(CC(=O)O)c(C)n2C(=O)c1ccc(Cl)cc1 | inactive
Oc1c(Cl)cc(Cl)c(Cl)c1Cc1c(O)c(Cl)cc(Cl)c1Cl | inactive
NC(=O)c1ncn([C@@H]2O[C@H](CO)[C@@H](O)[C@H]2O)n1 | inactive
CC(=O)OCC(=O)[C@@]12N=C(C)O[C@@H]1C[C@H]1[C@@H]3CCC4=CC(=O)C=C[C@]4(C)[C@H]3[C@@H](O)C[C@@]12C | inactive
CCCCC(CC)COC(=O)C(C#N)=C(c1ccccc1)c1ccccc1 (stereo unspecified) | inactive
OC1CCCCC1 | inactive
Cc1cc(=O)[nH]c(=S)[nH]1 | inactive
O=c1c(O)c(-c2ccc(O)cc2)oc2cc(O)cc(O)c12 | inactive
COCCOCCOC | inactive
C=C(C)C(=O)OCCCCCC | inactive
C=C(C)C1CC=C(C)C(OC(C)=O)C1 (stereo unspecified) | inactive
Nc1ncn([C@@H]2O[C@H](CO)[C@@H](O)[C@H]2O)c(=O)n1 | inactive
C=C1C2CCC(C2)C1(C)C (stereo unspecified) | inactive
COCc1c(C(C)C)nc(C(C)C)c(/C=C/[C@@H](O)C[C@@H](O)CC(=O)O)c1-c1ccc(F)cc1 | inactive
CC(=O)Nc1ccc(C(=O)CCl)cc1 | inactive
C=CC(C)(CCC=C(C)C)OC(C)=O (stereo unspecified) | inactive
C[C@]12C[C@H](O)[C@H]3[C@@H](CCC4=CC(=O)CC[C@@]43C)[C@@H]1CC[C@@H]2C(=O)CO | inactive
CCCCCCCC(=O)OC | inactive

Structure (SMILES) | Potency
O=C(Cl)c1c(Cl)c(Cl)c(C(=O)Cl)c(Cl)c1Cl | inactive
OC(Cn1cncn1)(Cn1cncn1)c1ccc(F)cc1F | inactive
COC(=O)CCCCC(=O)OC | inactive
C[C@]12CC[C@@H]3c4ccc(O)cc4CC[C@H]3[C@@H]1CC[C@H]2O | inactive
CCCN(CCC)C(=O)SCC | inactive
C=C(C#N)C(=O)OCC | inactive
C[Si]1(C)O[Si](C)(C)O[Si](C)(C)O[Si](C)(C)O1 | inactive
CC(=O)Nc1nnc(S(N)(=O)=O)s1 | inactive
O=[Se](O)O | inactive
CCCCCCCCCCC(CO)CCCCCCCC (stereo unspecified) | inactive
C#C[C@]1(O)CC[C@H]2[C@@H]3CCC4=Cc5oncc5C[C@]4(C)[C@H]3CC[C@@]21C | inactive
COC(C)COC(C)COC(C)CO (stereo unspecified) | inactive
Brc1ccc(Oc2ccc(Br)cc2)cc1 | inactive
O=C1CCCCCCCCCCCN1 | inactive
O=C(c1ccc(O)cc1)c1ccc(O)cc1O | inactive
CCCC(O)C(CC)CO (stereo unspecified) | inactive
CC(=O)Oc1ccc(C(c2ccc(OC(C)=O)cc2)c2ccccn2)cc1 | inactive
CC1COC(=O)O1 (stereo unspecified) | inactive
CC(=O)O[C@]1(C(C)=O)CC[C@H]2[C@@H]3C=C(Cl)C4=CC(=O)CC[C@]4(C)[C@H]3CC[C@@]21C | inactive
O=C(CC(C(=O)OC1CCCCC1)S(=O)(=O)O)OC1CCCCC1 (stereo unspecified) | inactive
